Screening data (PubChem)
TDP1 cell noCPT: qHTS for Inhibitors of human tyrosyl-DNA phosphodiesterase 1 (TDP1): qHTS in cells in absence of CPT; DT40 Tdp1-/- hTDP1 cells, no CPT, ATP luminescence, 48 h; Potency, µM (highest dose often 46.2 µM), for the others: top-dose activity change, negative = growth inhibition, most hits filed as inhibitors; hit rate 15% among 420,000; AID 686978, 2013; further: potency means the concentration at half of the fitted maximal effect; on the % scale 0 is the no-effect control and ±100 the full control effect; nearly all actives have a fitted effect of over 55% in size
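Chicken DT40 Tdp1-/- cells stably complemented with human TDP1 were seeded at 400 cells/well with DMSO in place of 20 nM camptothecin. After compound pinning, cells grew at least 48 hr at 37 °C; viability read by CellTiter-Glo luminescence.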
DT40 TDP1 CPT: growth inhibition of DT40 Tdp1-/-;hTDP1 cells with camptothecin (screen for TDP1 inhibitors); chicken DT40 Tdp1-/-;hTDP1 cells + 20 nM CPT, ATP luminescence, 48 h; Potency, µM (doses to about 46.2 µM), for inactives: at the top dose activity change, negative = growth inhibition, usual class: inhibitors; hit rate 12% among 420,000; AID 686979; further: potency means the concentration at half of the fitted maximal effect; on the % scale 0 is the no-effect control and ±100 the full control effect; nearly all actives have a fitted effect of over 55% in size
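Chicken DT40 Tdp1-/- cells stably complemented with human TDP1 were seeded at 400 cells/well in medium containing 20 nM camptothecin, exposed to pin-transferred compounds, and grown at 37 °C for at least 48 hr. Viability was read as ATP luminescence.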
IL1B secr inh: inflammasome signaling inhibition, IL-1 beta readout; hit rate 4.7% among 360,000; THP-1 LPS/ATP IL-1B secretion, AlphaLISA, 16 h; hits give low values; activity change, % at 57.5 µM; in the data active means activity change below about -50%; inconclusive means mostly about -30% to -49%; further: on the % scale 0 is the no-effect control and ±100 the full control effect
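Secreted IL-1B measured by AlphaLISA bead assay after 16 h compound exposure of THP-1 cells; compounds (final up to 57.5 uM) added 1 h before LPS (250 ng/mL) and ATP (1.25 mM) stimulation; lower signal means less secretion.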
MCF10A rerep: DNA re-replication induction in MCF 10a cells | MCF 10A DNA re-replication, Hoechst nuclear intensity, 48 h | Potency, µM (top dose mostly 46.1 µM), without a hit: top-dose activity, positive = re-replication, actives largely listed as activators | hit rate 2.9% among 350,000; further: potency means the concentration at half of the fitted maximal effect; % of control where 0% means no effect; nearly all actives have a fitted effect of over 50% in size
SW480 rerep: induces DNA re-replication in SW480 colon adenocarcinoma cells; hit rate 1.8% among 340,000; SW480 DNA re-replication, Hoechst DNA content imaging, 48 h; Potency, µM (highest dose often 46.1 µM), inactives show at the top dose re-replication activation, most hits filed as activators; further: potency means the concentration at half of the fitted maximal effect; % of control where 0% means no effect; nearly all actives have a fitted effect of over 55% in size
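Per well, 250 cells were exposed to pinned compound for 48 hr. Nuclear DNA was visualised with Hoechst (40 min, 37 C) and total object intensity recorded by fluorescence scanning.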
Chronic BCR inh: blocks chronic active B-cell receptor signaling; ABC-DLBCL IkBa-CBG/CBR reporter, luminescence ratio, 4 h; Potency, µM (doses to about 46.1 µM), inactives show at the top dose activity change, negative = inhibition, hits mostly inhibitors; hit rate 0.05% among 340,000; active means well fitted inhibition curve with a large enough effect in the signal ratio, with a control signal flat, not every such curve was filed as active; inconclusive means small, poorly fitted or top-dose-only effect, or effect the other way, or a change in a side signal; the % refers to the signal ratio;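 further: potency means the concentration at half of the fitted maximal effect; plate controls were basal doxycycline-induced cells for no effect and cells given 10 µM MG132 for full effect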
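Concentration-response series (up to 46 uM) were applied to TMD8 dual-reporter cells for 4 h at 37C with doxycycline. Green/red ratio, after filter-overlap correction, defined %Activity; red signal alone was normalised to basal cells and zero luminescence.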
An asterisk follows results filed as active; i = inactive; ? = inconclusive; . = no result given; [ ] = dose if it differs, or a comment. Hits are enriched below; roughly 19% of the tested compounds scored in any of these assays. Unless noted, the call rests on the fitted dose curve; in most records, active means well fitted curve in the direction sought with a large enough effect; inconclusive means small, poorly fitted or top-dose-only effect, or another doubt; inactive means no such curve, though single readings can be large; an effect the other way counts as inactive or inconclusive.

SMILES | TDP1 cell noCPT | DT40 TDP1 CPT | IL1B secr inh | MCF10A rerep | SW480 rerep | Chronic BCR inh
COc1ccc(C2=NN(C(N)=S)C(c3ccco3)C2)cc1 (configuration not stated) | -23% | ? | 0 | 21% | -4% | -15%
COc1cccc(-n2ccn(CC(=O)c3ccc(F)cc3)c(=O)c2=O)c1 | 13% | -1% | . | . | . | .
O=C(CSc1nc2ccccc2o1)Nc1nc2c(s1)CCCC2 | 15µM* | ? | -10 | 12% | ? | .
O=C(c1ccc(CS(=O)Cc2ccc(Cl)cc2)o1)N1CCN(c2ccccc2)CC1 (configuration not stated) | -22% | -15% | -25 | 5% | -3% | 9%
CCc1nc2c(OCc3ccc(OC(F)F)cc3)cccn2c1N(C)C(=O)c1ccc(OC)cc1 | 13µM* | 18µM* | -22 | . | . | .
CCCNC(=O)CSc1nnc(-c2ccco2)n1C | 13µM* | 23µM* | 12 | -3% | 8% | 2%
Cc1ccc(C(=O)NC2(C(F)(F)F)NC(=O)N(c3ccc(Cl)cc3)C2=O)cc1 (configuration not stated) | -28% | -25% | -61* | 10% | 1% | -3%
O=C1NC(c2cccc3ccccc23)Nc2ccc(Cl)cc21 (configuration not stated) | 0.58µM* | 0.46µM* | 1 | ? | 0.73µM* | .
Cc1ccc(Nc2nnc(SC/C(O)=C(\C#N)c3nc4ccccc4[nH]3)s2)c(C)c1 | ? | ? | 16 | ? | 10% | ?
Cc1ccc(NC(=O)Cn2c(=O)oc3cc(S(=O)(=O)N4CCCCC4)ccc32)c(C)c1 | 8.2µM* | 6.5µM* | . | . | . | .
COc1ccc(-n2cc(-c3ccccc3)c3c(Nc4ccc(OC)c(OC)c4)ncnc32)cc1 | ? | ? | . | . | . | -16%
Cc1ccc(Sc2ccc(C(=O)N3CCOCC3)cc2[N+](=O)[O-])cc1 | ? | ? | 11 | 1% | 0% | 5%
Cc1ncc(CO)c(/C=N/NC(=O)c2ccoc2C)c1O | ? | ? | 62 | 3% | ? | ?
Cc1cccc(-n2c(=O)c3c(c4cc(C)ccc4n3C)n(CC(=O)N3CCCC3)c2=O)c1 | 2% | -6% | . | . | . | .
O=C(C[C@H]1C[C@H](C(=O)N2CCCCC2)[C@@]2(CCc3ccccc3)c3[nH]c4ccc(Cl)cc4c3CCN2C1=O)NCCN1CCOCC1 | -3% | -9% | 21 | ? | -24% | 0%
C[C@@H]1CN([C@H](C)CO)C(=O)c2cc(NC(=O)Nc3ccc(C(F)(F)F)cc3)ccc2O[C@H]1CN(C)S(=O)(=O)c1ccc(Cl)cc1 | 5.8µM* | 5.2µM* | 0 | -20% | 5% | 11%
Cc1cccc(NC(=O)CSc2nc3ccccc3c3nc(CCc4c(C)n[nH]c4C)nn23)c1 | 13µM* | 16µM* | -10 | 7.3µM* | ? | -1%
Cc1ccc(SCCC(=O)N/N=C/c2ccccc2O)cc1 | 1.3µM* | 0.65µM* | 144 | 3% | ? | -22%
COc1ccc2nc(N3CCN(C(=O)C4CC4)CC3)sc2c1 | -25% | -3% | . | . | . | 18%
COc1cc(CN2CCc3ccccc3C2)ccc1O | 0.46µM* | 0.92µM* | -90* | ? | ? | ?
N#C/C(=C\c1cc(Cl)cc(Cl)c1O)C(=O)NC1CCCCC1 | ? | 21µM* | -2 | ? | 19% | 2%
COCCCNC(=O)CCSc1ccc(Cl)cc1 | -11% | -3% | 16 | 0% | -1% | 3%
S=C(Cc1ccccc1)Nc1ccccc1 | -7% | -27% | 8 | 26% | 1% | .
CCCCC[C@H]1CN(Cc2ccc(OC)cc2)C(=O)[C@@H]1CC(=O)NCc1ccccc1 | 11µM* | 12µM* | -10 | 0% | 4% | -2%
COc1ccc(N2C(=NC(=O)C(C)Oc3ccccc3)SC3CS(=O)(=O)CC32)cc1 (configuration not stated) | 22% | -2% | -19 | 2% | -3% | 3%
SMILES | TDP1 cell noCPT | DT40 TDP1 CPT | IL1B secr inh | MCF10A rerep | SW480 rerep | Chronic BCR inh
CCCCCCCCN1C(=O)[C@H](CC(=O)NCC2CCCCC2)C[C@@]2(C(=O)OC)CC(C)(C)CC=C12 | 13µM* | ? | -6 | . | . | .
CCCCN(C(=O)Cc1ccc(S(=O)(=O)N2CCOCC2)s1)c1c(N)n(CC(C)C)c(=O)[nH]c1=O | 0% | -2% | 23 | -13% | -21% | -9%
Cc1ccc2cccc(CC(=O)NN)c2c1 | -23% | -4% | 16 | . | . | .
O=C(NCCCO)c1ccc(CSc2nc3ccccc3[nH]2)cc1 | 18µM* | ? | 46 | ? | -3% | 8%
CCC(c1nnnn1-c1ccc(OC)cc1)N1CCN(C/C=C/c2ccccc2)CC1 (configuration not stated) | ? | 21µM* | ? | . | . | .
Cc1ccc(NC(=O)CCCNC(=O)c2ccc(Cl)cc2)c(O)c1 | 1% | -26% | 74 | 0% | 1% | ?
CCC(C)c1ccc2oc(-c3ccc(NC(=O)Cn4cnc5c(=O)n(C)c(=O)n(C)c54)cc3)nc2c1 (configuration not stated) | 15µM* | 21µM* | 30 | ? | ? | 1%
Cc1coc2cc3oc(=O)c(CC(=O)NCc4cccc(Cl)c4)c(C)c3cc12 | 21µM* | ? | . | . | . | .
C[C@@H]1CCCCO[C@@H](CN(C)S(=O)(=O)c2ccc(F)cc2)[C@@H](C)CN([C@H](C)CO)C(=O)c2cc(NC(=O)c3ccccc3)ccc2O1 | ? | ? | -1 | . | . | .
CCOc1cc(CNC(=O)c2ccc3nc(C(C)C)oc3c2)cc(OCC)c1OCC | 18µM* | 23µM* | . | . | . | .
Oc1ccc(Cl)cc1-c1cc(-c2ccccc2Cl)[nH]n1 | -18% | -15% | 13 | -180%[0.0737 µM] | ? | ?
Cc1ccc(CNC(=O)C2CC(c3cc(C(F)(F)F)cc(C(F)(F)F)c3)=NO2)o1 (configuration not stated) | 4.6µM* | 3.3µM* | 31 | 9.2µM* | ? | ?
COc1ccc(NS(=O)(=O)c2ccc3nc(COc4ccc(Cl)c(C)c4)[nH]c3c2)cc1 | ? | ? | 24 | ? | ? | -15%
CC(=O)c1cccc(NC(=O)/C=C/c2ccc(S(=O)(=O)N3CCOCC3)cc2)c1 | 18µM* | ? | -15 | 1% | -16% | -3%
Cc1ccc(N(C)C(=O)Cn2cc(S(=O)(=O)N3CCCC3)c(S(=O)(=O)N3CCCC3)c2)cc1 | -16% | 1% | . | . | . | .
COc1ccc(Cl)cc1NC(=O)Cn1c(=O)n(CCCC(=O)NCCc2ccc(OC)c(OC)c2)c(=O)c2ccccc21 | 8.2µM* | 15µM* | . | . | . | .
CCn1c2ccccc2c2nn(C)c(=N)nc21 | 18µM* | 15µM* | -26 | 6% | 0% | 7%
COC(=O)N1C(=O)[C@@](Cc2ccccc2)(c2ccccc2)N1C(=O)OC | 18µM* | ? | -95* | ? | ? | ?
